# Compound activity as filed in PubChem BioAssay.
# N370S GC: qHTS Assay for Inhibitors and Activators of N370S glucocerebrosidase as a Potential Chaperone Treatment of Gaucher Disease; Lysosomal acid glucosylceramidase (Homo sapiens), P04062; N370S GC spleen homogenate, 4MU-glucoside fluorescence; Potency, µM (top dose mostly 59.4 µM), for inactives: at the highest dose activity change, negative = inhibition, hits mostly inhibitors; 0.092% of 330,000 active;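 further: potency means the concentration at half of the fitted maximal effect; 0% = full enzyme activity and -100% = no enzyme basal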
# GAA inhib: qHTS Assay for Inhibitors of Human alpha-Glucosidase as a Potential Chaperone Treatment of Pompe Disease | Lysosomal alpha-glucosidase (Homo sapiens), P10253 | purified human GAA, 4-MU-alpha-glucoside fluorescence | Potency, µM (top dose mostly 76.9 µM), inactives show at the highest dose activity change, negative = inhibition, hits mostly inhibitors | 0.005% of 200,000 active | AID 1466, 2008;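 further: potency means the concentration at half of the fitted maximal effect; plate controls were uninhibited enzyme wells for no effect and no-enzyme background for full effect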
#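 Fluorescence at Ex 365/Em 440 nm from 4-methylumbelliferone reported enzyme activity after 20 min at room temperature. Reactions used 4 nM enzyme and 400 uM substrate at pH 5.0; curves fitted with the Hill equation.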
# GAA spleen mod: qHTS Assay for Inhibitors and Activators of Human alpha-Glucosidase From Spleen Homogenate; Potency, µM (highest dose often 79.9 µM), inactives show at the top dose activity change, negative = inhibition, usual class: inhibitors; Lysosomal alpha-glucosidase (Homo sapiens), P10253; human spleen homogenate, 4-MU-alpha-glucoside fluorescence; 0.006% of 240,000 active;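 further: potency means the concentration at half of the fitted maximal effect; 0% = enzyme with vehicle and -100% = no enzyme basal signal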
#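 Human spleen homogenate (1 ug) incubated with compounds and 1 mM 4-methylumbelliferyl-alpha-D-glucopyranoside in pH 5.0 citrate/phosphate buffer, 37 C, 40 min. Stopped at pH 10; 4-MU fluorescence (Ex 365/Em 440 nm); AC50 by Hill fit.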
# GLA inh pH 4.5: qHTS Assay for Inhibitors of Human alpha-Galactosidase at pH 4.5; Alpha-galactosidase A (Homo sapiens), P06280; 230,000 tested, under 10 active; purified enzyme, 4-MU-alpha-Gal fluorescence, pH 4.5; activity change, negative = inhibition, % at 105 µM;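 further: 0% = full activity with enzyme and -100% = basal without enzyme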
# GAA glycogen: qHTS Assay for Inhibitors and Activators of Human alpha-Glucosidase Cleavage of Glycogen; recombinant GAA, glycogen substrate, Amplex Red glucose oxidase fluorescence; Potency, µM (top dose mostly 76.4 µM), for inactives: at the top dose activity change, negative = inhibition, hits mostly inhibitors; 0.38% of 300,000 active; AID 2100, 2009;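 further: potency means the concentration at half of the fitted maximal effect; 0% = full enzyme reaction and -100% = no-enzyme basal signal; the screen sought inhibitors and activators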
#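 Recombinant enzyme (4 nM final) with compounds titrated up to 77 uM and bovine liver glycogen (30 ug) in citrate pH 5.0, 0.01% Tween-20, 37 C 40 min. Released glucose detected by Amplex Red/glucose oxidase (Ex 573/Em 610); AC50 from Hill fits.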
# aGal spleen mod: qHTS Assay for Inhibitors and Activators of Human alpha-Galactosidase From Spleen Homogenate; Alpha-galactosidase A (Homo sapiens), P06280; human spleen homogenate, 4MU-alpha-Gal fluorescence, 40 min; Potency, µM (highest dose often 80 µM), for the others: at the highest dose activity change, negative = inhibition, hits mostly inhibitors; 0.008% of 240,000 active; AID 2107, 2009;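 further: potency means the concentration at half of the fitted maximal effect; 0% = enzyme with vehicle and -100% = no enzyme basal signal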
# Target sequence (P06280 32-429 limits assumed): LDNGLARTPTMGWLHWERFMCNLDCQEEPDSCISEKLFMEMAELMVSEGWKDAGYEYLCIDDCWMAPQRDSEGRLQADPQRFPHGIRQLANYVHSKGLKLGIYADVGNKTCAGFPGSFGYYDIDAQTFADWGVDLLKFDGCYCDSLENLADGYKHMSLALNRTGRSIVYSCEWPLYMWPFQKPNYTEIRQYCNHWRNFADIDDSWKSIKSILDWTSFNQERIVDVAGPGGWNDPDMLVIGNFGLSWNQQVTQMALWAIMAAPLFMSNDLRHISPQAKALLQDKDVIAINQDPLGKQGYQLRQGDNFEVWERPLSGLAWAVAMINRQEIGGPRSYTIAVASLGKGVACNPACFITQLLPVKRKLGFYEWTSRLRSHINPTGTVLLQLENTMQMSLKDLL
#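 Human spleen homogenate (1 ug) as enzyme source, 4-methylumbelliferyl-alpha-D-galactopyranoside 1 mM final, citrate/phosphate pH 5.0 with 0.01% Tween-20. Compounds 40 min at 37C, NaOH/glycine stop; fluorescence Ex 365/Em 440, Hill-fit AC50.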
# The depositor's hits bear a star; ? = inconclusive; · = no result given; [ ] = dose if it differs, or a comment. Sampled rows, rich in hits. Any-hit rate of the full collection: about 0.41%. The call rests on the fitted dose curve; in most records, active means well fitted curve in the direction sought with a large enough effect; inconclusive means small, poorly fitted or top-dose-only effect, or another doubt; inactive means no such curve, though single readings can be large; an effect the other way counts as inactive or inconclusive.
SMILES,N370S GC,GAA inhib,GAA spleen mod,GLA inh pH 4.5,GAA glycogen,aGal spleen mod
CC#CC[N+](C)(C)CCCCCCCCCC,16µM*,·,-6%,-6,17%,9%
COc1cc(Cl)ccc1NC(=O)COc1ccccc1C(=O)N1CCN(c2ccc(O)cc2)CC1,15%,1%,0%,3,18µM*,-2%
CCn1c(=O)n(C2=C(CO)CN(CC3CCCCCCC3)CC2)c2ccccc21,-3%,·,-21%,·,·,4%
COCCn1c(NC(=S)NC(=O)C23CC4CC(CC(C4)C2)C3)cc(=O)[nH]c1=O,0%,·,6%,-4,-4%,2%
Oc1ccccc1/C=N/Nc1nccnc1Cl,-23%,-1%,1%,6,-1%,3%
Nc1ccccc1Nc1nc2ccccc2[nH]1,2%,·,·,·,20µM*,·
CCOC(=O)CNc1c(-c2ccc(F)cc2)nc2cnccn12,8%,8%,-10%,12,12µM*,11%
CCC(C)(C)n1nnnc1C(c1ccc2ncccc2c1)N1CCN(c2nc3ccccc3s2)CC1 (stereo unspecified),-1%,?,-12%,-13,-1%,-9%
CCCCCCCCN=C(N)c1ccc(C(=O)OCC2CCCCC2)cc1,-10%,·,2%,·,·,1%
COc1cc(C2Sc3ccccc3NC3=C2C(=O)OC3)cc(OC)c1OC (stereo unspecified),-27%,-8%,1%,-8,5%,1%
CCn1ccnc1CN(C)Cc1cn(-c2ccc(C)cc2)nc1-c1ccc(F)cc1,6.3µM*,-1%,4%,-18,-12%,10%
O=C(Cc1ccccc1Nc1c(Cl)cccc1Cl)OCO/N=[N+](\[O-])N1CCCC1,5%,·,6%,·,·,9%
CN1CCc2cccc3c2[C@@H]1Cc1ccc(O)c(O)c1-3,-1%,?,-4%,-3,3.5µM*,-5%
CC(=O)N(c1ccc(Cl)cc1)c1cn(C(C)=O)c2ccccc12,18µM*,2%,9%,-8,-7%,0%
CC(=O)c1ccc(NC(=O)C2Cc3ccccc3CN2C(=O)c2ccccc2)cc1 (stereo unspecified),8%,3%,1%,-12,-4%,5%
Oc1ccc(/C=N/Nc2nccnc2Cl)c(O)c1,?,-4%,-2%,2,11µM*,-2%
CN1CCN(NC(=O)c2cn(-c3ccccc3)nc2-c2cccc(Br)c2)CC1,10µM*,7%,2%,9,-3%,7%
CCCCn1cnc2c(c(-c3ccccc3)c(-c3ccccc3)n2Cc2ccco2)c1=N,?,·,2%,-3,4%,-1%
CCOC(=O)c1c(N)sc2c1CCC(C)C2 (stereo unspecified),3%[2.35 µM],-3%,1%,-15,?,2%
CNC(=O)CSc1cn(CC(=O)N2CCCCCC2)c2ccccc12,·,·,·,·,50µM*,·
Cc1oc2c(O)c(O)ccc2c(=O)c1-c1cnn(-c2ccccc2)c1,7%,-15%,-13%,2,5.6µM*,10%
Cc1ccc(C)n1-c1ccc(-c2nnc3n2CCCCC3)s1,0%,2%,-3%,1,35µM*,4%
COCCNc1nc(-c2ccccc2Cl)nc2ccccc12,7.9µM*,·,-5%,·,·,-7%
Cc1c(NCc2nc3ccccc3[nH]2)c(=O)n(-c2ccccc2)n1C,-3%,-3%,1%,-10,11µM*,4%
O=C1CCCC2=C1C(c1ccc(O)c(O)c1)Nc1ccc3ncccc3c12 (stereo unspecified),6%,-2%,-2%,-5,2.8µM*,6%
SMILES,N370S GC,GAA inhib,GAA spleen mod,GLA inh pH 4.5,GAA glycogen,aGal spleen mod
Cn1c(-c2ccc3c(c2)OCO3)cnc1NCc1cccc(Cl)c1,12%,-3%,-7%,2,18µM*,-8%
CC(=O)Cc1cc(O)c2ccccc2c1OC(=O)c1ccccc1,-28%,?,-8%,-18,8.9µM*,7%
Cc1cc(=O)[nH]c2ccc(S(=O)(=O)Nc3ccc(O)cc3)cc12,?,·,·,·,7.1µM*,·
CCC(=O)CC,1%,·,2%,·,·,7%
OCC1CCCN(C(=S)Nc2ccc(OC(F)F)cc2)C1 (stereo unspecified),-3%,3%,-7%,-1,12%,2%
Cc1ccccc1-c1nccc(NCc2cccs2)n1,4.5µM*,·,4%,·,·,-5%
Cc1nc(C#N)c(N/N=C/c2cccc(Cl)c2)o1,7%,-9%,1%,2,32µM*,11%
NC(=O)c1ccc(-n2nnnc2SCC(=O)c2ccc(O)c(O)c2)cc1,?,2%,-22%,-2,?,-15%
CC[C@H](C)[C@H](NC(=O)[C@H](CC(C)C)NC(=O)[C@@H](N)CO)C(=O)NCC(=O)N[C@@H](CCCCN)C(=O)N[C@H](C(=O)O)C(C)C,-11%,·,1%,·,·,9%
O=C1CC(N(O)c2ccccc2)C(=O)N1c1cc(Cl)cc(Cl)c1 (stereo unspecified),-5%,-9%,1%,0,22µM*,1%
